Drawing on PubChem BioAssay (NCATS), this text covers Potency for 39 molecules.

Records with an inconclusive call do not appear. A call without a number means that no potency is given here. The source made the active and inactive calls. Calls follow the shape of the full dose curve; tested in HEK293 reporter line.

A short description of the test: qHTS for Inhibitors of the Functional Ribonucleoprotein Complex (vRNP) of Lassa (LASV) Arenavirus: LASV Primary Screen - GLuc reporter signal (AID 1347082). Also: nearly all actives have a fitted effect of over 60% in size. The following applies: LASV minigenome vRNP, Gaussia luciferase reporter; series mostly up to 57.5 µM. Background: Quantitative high-throughput screening tests each substance at several concentrations.
With `CC(C)(C)C(=O)OCOC(=O)[C@@H]1N2C(=O)[C@@H](NC(=O)[C@H](N)c3ccccc3)[C@H]2SC1(C)C`, the Potency entry was “inactive”.

Take `O=C1C(CCS(=O)c2ccccc2)C(=O)N(c2ccccc2)N1c1ccccc1` (centres undefined): the Potency entry is “inactive”.

Consider `NS(=O)(=O)c1cc2c(cc1Cl)NC(C1CC3C=CC1C3)NS2(=O)=O` (centres undefined), for which the Potency result was “inactive”.

Consider `N[C@@H](Cc1cc(I)c(O)c(I)c1)C(=O)O`, for which the Potency entry is “inactive”.

With `CCCCc1ccc2nc(NC(=O)OC)[nH]c2c1`, the Potency result was “inactive”.

Take `O=c1[nH]c2ccccc2n1CCCN1CCN(C(c2ccccc2)c2ccccc2)CC1`: the Potency result is “inactive”.

With `Cc1c(N)c(=O)n(-c2ccccc2)n1C`, the Potency entry is “inactive”.

For `CCN(CCCc1ccccc1)CCCc1ccccc1`, the Potency result is “inactive”.

Turning to `CC1=C(C(=O)O)N2C(=O)[C@@H](NC(=O)[C@H](N)C3=CCC=CC3)[C@H]2SC1`, the Potency entry was “inactive”.

Take `CCCc1cc(C(N)=S)ccn1`: the Potency result is “inactive”.

Consider `CCC1NC(=O)c2cc(S(N)(=O)=O)c(Cl)cc2N1` (centres undefined), for which the Potency entry was “inactive”.

As to `Cc1[nH]c(C)c(Cl)c(=O)c1Cl`, the Potency result is “inactive”.

With `CCN(CC)C(=O)c1cccc(C)c1`, the Potency result is “inactive”.

As for `CC(C)(C)CC(C)(C)c1ccc(O)c(Cc2ccc(Cl)cc2Cl)c1`, the Potency entry was “inactive”.

Consider `COc1ccc(CCC(C)=O)cc1`, for which the Potency result is “inactive”.

With `CCN1CCCC(OC(=O)C(c2ccccc2)c2ccccc2)C1` (centres undefined), the Potency result is “inactive”.

In the case of `Nc1ccn([C@H]2CC[C@@H](CO)O2)c(=O)n1`, the Potency result is “inactive”.

In the case of `CC(C(=O)O)c1ccc(CC2CCCC2=O)cc1` (centres undefined), the Potency result is “inactive”.

For the molecule `CCC(=O)O[C@]1(C(=O)COC)[C@@H](C)C[C@H]2[C@@H]3CCC4=CC(=O)C=C[C@]4(C)C3(F)[C@@H](O)C[C@@]21C` (some centres undefined), the Potency entry is “inactive”.

Regarding `O=C(CS)Nc1ccccc1`, the Potency result was “inactive”.

With `OC[C@H]1O[C@@H](OCCc2ccc(O)cc2)[C@H](O)[C@@H](O)[C@H]1O`, the Potency result was “inactive”.

As to `C[C@@]12CCC[C@H]1[C@@H]1CC[C@H]3C[C@@H](O)CC[C@]3(C)[C@H]1CC2`, the Potency entry was “inactive”.

Take `CCOC(CN1CCN(CC(C)C(=O)c2ccccc2)CC1)c1ccccc1` (centres undefined): the Potency result was “inactive”.

Regarding `Cc1cc(C(C)(C)C)c(O)c(C)c1CC1=NCCN1`, the Potency result was “inactive”.

With `c1ccc(CC2=NCCN2)cc1`, the Potency entry was “inactive”.

Consider `c1ccc(CCNc2nc(-c3ccccc3)cs2)cc1`, for which the Potency entry was “inactive”.

For the molecule `COc1ccc(/C=C/C(=O)c2ccc(OC)cc2OC)cc1`, the Potency result is “inactive”.

Regarding `Nc1nc2ccccc2n1Cc1ccc(F)cc1`, the Potency entry is “inactive”.

For the molecule `O=C(O)c1cccc(-c2noc(-c3ccccc3F)n2)c1`, the Potency result is “inactive”.

With `CC(=O)N(CC(=O)N(C)C)c1ccccc1`, the Potency entry was “inactive”.

On to `Oc1ccc(C(O)CNCCCCCCNCC(O)c2ccc(O)c(O)c2)cc1O` (centres undefined), for which the Potency entry is “inactive”.

For `CCOC(=O)OCC/C(SC(=O)OCC)=C(\C)N(C=O)Cc1cnc(C)nc1N`, the Potency entry was “inactive”.

Take `CN1CCC(=C2c3ccccc3CCc3cccnc32)CC1`: the Potency result is “inactive”.

`CCOCCOC(=O)/C=C/c1ccc(OC)cc1`: the Potency result is “inactive”.

Regarding `COC(=O)C1=C(C)NC(C)=C(C(=O)OCCCN2CCC(c3ccccc3)(c3ccccc3)CC2)C1c1cccc([N+](=O)[O-])c1` (centres undefined), the Potency result was “inactive”.

Consider `c1ccc(OCc2ccc(CCCN3CCOCC3)cc2)cc1`, for which the Potency result is “inactive”.

Regarding `CCOC(=O)c1ccc(C#Cc2ccc3c(c2)C(C)(C)CCS3)nc1`, the Potency entry is “inactive”.

Regarding `Oc1c(Cl)cc(Cl)cc1Sc1cc(Cl)cc(Cl)c1O`, the Potency result is “inactive”.

`CN(C)CCCOc1nn(Cc2ccccc2)c2ccccc12`: the Potency result was “inactive”.
